Measurements from PubChem BioAssay (NCI).
About 83,000 compounds went through this panel and 20% of them were active in at least one assay; those are over-represented in the sample as a whole.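 Percent growth is the endpoint: 0 to 100 indicates growth inhibition (40 means 60% inhibition), 0 means no net growth, and negative values indicate cell death.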 Values without a mark were called inactive. Calls of active or inactive are those of the source. Rule for the calls: active = growth percent below 10; inactive = the rest.

How the values were obtained:
Experiment in all cases: NCI-60 one-dose screen, 48 h (100 = growth as untreated, 0 = no growth, -100 = all killed)
Conditions in all cases: 10 µM
NCI-H23 lung = tested on: NCI-H23 lung
NCI-H226 lung = tested on: NCI-H226 lung
HOP-62 NSCLC = tested on: HOP-62 NSCLC
NCI-H460 lung = tested on: NCI-H460 lung
HOP-92 NSCLC = tested on: HOP-92 NSCLC
NCI-H522 lung = tested on: NCI-H522 lung
A549/ATCC NSCLC = tested on: A549/ATCC NSCLC
COLO 205 colon = tested on: COLO 205 colon
786-0 renal = tested on: 786-0 renal

Row | SMILES | growth (NCI-H23 lung) | growth (NCI-H226 lung) | growth (HOP-62 NSCLC) | growth (NCI-H460 lung) | growth (HOP-92 NSCLC) | growth (NCI-H522 lung) | growth (A549/ATCC NSCLC) | growth (COLO 205 colon) | growth (786-0 renal)
1 | Cc1ccc(C(SCC(N)C(=O)O)(c2ccc(C)cc2)c2ccc(C)cc2)cc1 (stereo unspecified) | 18.3% | 64.1% | -48.3% (active) | 3.09% (active) | -15.3% (active) | -66.2% (active) | 14.6% | 0.644% (active) | 
2 | CC(=O)C1N=NCC1c1ccccc1 (stereo unspecified) | 106% | 98% | 112% | 98.8% | 73.8% | 88.5% |  | 114% | 110%
3 | CNS(=O)(=O)Oc1ccc(-c2sc3cc(OS(=O)(=O)NC)ccc3c2C(=O)c2ccc(OCCN3CCCCC3)cc2)cc1 | 65.6% | 84.4% | 79.8% | 42.4% | 64.2% | 78.7% | 62.4% | 77.9% | 73.5%
4 | Cc1cc(SCc2ccccc2)nc(N)n1 | 97.3% | 115% | 105% | 111% | 85.2% |  | 105% | 127% | 79.1%
5 | CC(=O)Nc1ccc2c(c1)C(=O)c1cccc(C(=O)O)c1-2 | 104% | 95.5% | 98.9% | 98.1% | 96.6% | 108% | 97.6% | 114% | 105%
6 | CCOC(=O)c1cc(C(=O)c2ccc(Cl)cc2)n2ccc(-c3cc[n+](CC(=O)c4ccc(OC)cc4)cc3)cc12 | 88.2% | 102% | 87.7% | 3.93% (active) | 67.8% | 70.8% | 32.2% | 42.8% | 9.1% (active)
7 | CCN(CCCNc1cc2c(c(N)c1S(=O)(=O)O)C(=O)c1ccccc1C2=O)c1ccccc1 | 89.3% | 84.4% | 92.1% | 102% | 112% | 96.3% | 104% | 109% | 96.3%
8 | Cc1cc(Cl)ccc1Nc1nc(C(F)(F)F)ccc1C(=O)N/N=C/c1cccc(O)c1 | 43.8% | 38.8% | 44.2% | 30.9% | 48.1% | 40.2% |  |  | -30.6% (active)
9 | CCC(=O)OC1CCC2C3CCC(=O)OC3C(C)(CCC(=O)O)CC12C (stereo unspecified) | 33.1% | 60.1% | 38.5% | 42.6% | -1.1% (active) | 24.7% |  | 41.7% | -41.7% (active)
10 | CCN(CC)CCOC(=O)c1cc(OCc2ccccc2)c(OCc2ccccc2)c(OCc2ccccc2)c1 | 58.6% | 73.6% | 62.4% | 12.4% | 40% | 45% | 42.5% | 62.1% | 52.1%
11 | CSc1nc(S(C)(=O)=O)nc2[nH]c(=O)[nH]c12 | 98.8% | 101% | 98.2% | 116% | 97.5% |  | 106% | 106% | 107%
12 | CCN(CC)CCN1c2nc3ccccc3cc2Sc2cc3ccccc3nc21 | -5.59% (active) | -10.6% (active) | 12.8% | -95.2% (active) | -12.9% (active) | -69.4% (active) |  | -73.9% (active) | -40% (active)
13 | O=C(N/N=C/c1ccc([N+](=O)[O-])cc1)c1ccccc1Nc1cccc(C(F)(F)F)c1 | 91.2% | 95.2% | 89.4% | 115% | 61% | 88.8% |  | 131% | 73%
14 | O=[N+]([O-])c1ccc2ncccc2c1Cl | 86.7% | 109% | 44.5% | 93.1% | 99% | 41.3% | 99.9% | -69.2% (active) | 63.5%
15 | Clc1ccc(/C=C2\CCCC3C2=Nc2ccccc2NC3c2ccc(Cl)cc2)cc1 (stereo unspecified) | 83.3% | 100% | 122% | 94.3% | 60.6% | 20% | 78.5% | 68.2% | 114%
